This is a sample that favours compounds with a hit; in the whole collection about 4% have one here.
TROY signal inh = inhibitors of TROY-dependent NF-kB signaling; actives 0.98% (n = 360,000); inhibition, % at 10 µM; AID 1347056; Q293 LMP1-TROYcd NF-kB luciferase reporter, 4 h;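 active = compounds whose plate-normalised and pattern-corrected inhibition of the luciferase reporter signal at the single screening dose is 50% or more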
KKLEB cytotox = counter-screen for CF NF-kB inhibitors: cytotoxicity | KKLEB CF airway cells viability, ATPlite luminescence, overnight; active compounds read low; cells stimulated with P. aeruginosa culture filtrate | actives 0.36% (n = 360,000) | activity change (cytotoxicity), % at 5 µM;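 active = corrected activity change at or below -50% at 5 µM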
Peg3 prom inh = inhibitors of Peg3 promoter | AID 588405 | HeLa PEG-Prom luciferase reporter, luminescence, overnight | actives 1.7% (n = 360,000) | inhibition, % at 20 µM;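 active = inhibition of at least 50% at 20 µM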
TWEAK Fn14 block = blocks TWEAK-Fn14 interaction in a reporter cell assay; TWEAK-stimulated Fn14 reporter cells, luciferase luminescence, 8 h; inhibition, % at 10 µM; actives 2% (n = 360,000); AID 1159606; in the data active = inhibition above about 50%
CF NFkB inh = cystic fibrosis NF-kB activation inhibition; KKLEB NF-kB-GFP reporter, PAF-induced, GFP fluorescence overnight; inhibition, % at 5 µM; actives 0.86% (n = 360,000); AID 588850;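 active = at least 50% inhibition at 5 µM, scaled per plate between neutral and stimulator controls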;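 note: PAF is a Pseudomonas aeruginosa culture filtrate used as stimulus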
HIF-2a block = blocks HIF-2a reporter activity. 786-0 RCC cells HIF-2a reporter, luciferase luminescence, overnight. inhibition, % at 18.8 µM. actives 0.72% (n = 360,000). AID 624352;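 active = inhibition of the luminescence signal of 40% or more relative to plate controls, in a single-dose primary screen at 18.75 µM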
Each line names hits and unclear results; the compound was inactive in the other large screens.

O=C1NC(=S)S/C1=C\C=C\c1ccc([N+](=O)[O-])o1	Peg3 prom inh 104.3, TWEAK Fn14 block 50.1, CF NFkB inh 93.2, HIF-2a block 82.3
CCN1CCc2c(sc(NC(=O)c3ccc(S(=O)(=O)N4CCCC4)cc3)c2C(=O)NC)C1	Peg3 prom inh 65
CC(C)C(N)c1csc(NC(=O)Nc2cccc(C(F)(F)F)c2)n1 (centres undefined)	Peg3 prom inh 97
Cc1ccc2c(c1)C(=O)N1[C@H]3c4ccccc4OC[C@@H]3[C@H](c3ccccc3)[C@]1(C)C(=O)N2	none
O=C(O)/C=C/c1cnc2ccccc2n1	TROY signal inh 63.7
COc1ccc(-c2ccc(C(=O)Nc3ccc(C(C)C)cc3)c3occc23)c(C)c1	none
COc1cc(C2Nc3ccccc3C(=O)N2c2ccc3c(c2)OCCO3)ccc1OCC(C)C (centres undefined)	TWEAK Fn14 block 67.2
CC(=O)/C=C1\OCc2cc(OCc3ccccc3)ccc21	none (no result: TROY signal inh, KKLEB cytotox, Peg3 prom inh, TWEAK Fn14 block, CF NFkB inh)
CCN1CCN(c2c(Cl)cccc2NC(=O)c2cc3ccccc3o2)CC1	none
Cc1nn(-c2ccccc2)c(C)c1-c1nnc(-c2c(C)nn(-c3ccccc3)c2C)o1	TROY signal inh 50
CC1(C(=O)NCc2ccccc2)CSCC(=O)N1Cc1cccc(C(F)(F)F)c1 (centres undefined)	none (no result: TROY signal inh, KKLEB cytotox, Peg3 prom inh, TWEAK Fn14 block, CF NFkB inh)
COc1ccc(/C=C2/CCC(CN3CCOCC3)C2=O)cc1 (centres undefined)	KKLEB cytotox -54.6, Peg3 prom inh 100.5, TWEAK Fn14 block 65.8, CF NFkB inh 65.5, HIF-2a block 87.1
CC(C)N(Cc1nnc(-c2ccc(Cl)cc2)o1)C(=O)c1cc2ccccc2o1	none
COc1cc2sc(-c3ccccc3OC)c(-c3ccc(OCCN4CCCCC4)cc3)c2cc1OC	Peg3 prom inh 89.4
O=C1C(C=NCCN2CCOCC2)=C(O)c2ccccc21	none
CCOC(=O)C[C@@H]1OC[C@H](CO)N1S(=O)(=O)c1ccc(C)cc1	none (no result: TROY signal inh, KKLEB cytotox, Peg3 prom inh, TWEAK Fn14 block, CF NFkB inh)
Cc1ccc(C)c(OCCn2cc(/C=C(\C#N)C(=O)NCc3ccco3)c3ccccc32)c1	KKLEB cytotox -58.0, CF NFkB inh 56.9
COc1ccccc1CNC(=O)Cc1ccc(OC)c(OC)c1	TWEAK Fn14 block 67.6
CCCOC(=O)c1ccc(Oc2cn[nH]c2-c2ccc(O)cc2O)cc1	TROY signal inh 50.1
CCS(=O)(=O)Nc1cccc(-c2nc3cccnc3s2)c1	none
Cc1ccsc1C(=O)OCC(=O)N(C)C1CCCCC1	TWEAK Fn14 block 63.0
O=C(CSc1nnc(CNC(=O)c2ccccc2)o1)NCC1CCCO1 (centres undefined)	none
CCS(=O)(=O)Nc1ccc(-c2nc3cccnc3s2)cc1	TWEAK Fn14 block 69.4
CN1CCN(c2ccc(NC(=O)c3cc4ccccc4o3)cc2)CC1	none
O=C(OCCNc1nc(-c2ccccc2)nc2ccccc12)c1cccnc1	none
COC(=O)[C@@]12C[C@@H](CC(=O)NCCCCc3ccccc3)C(=O)N(Cc3cccc4ccccc34)C1=CCC(C)(C)C2	none (no result: TROY signal inh, KKLEB cytotox, Peg3 prom inh, TWEAK Fn14 block, CF NFkB inh)
Nc1nc(CCl)nc(N(c2ccccc2)c2ccccc2)n1	KKLEB cytotox -72.7, CF NFkB inh 69.5
Nc1ccc(-c2nc3c(Cl)c(N)ccc3[nH]2)cc1	TWEAK Fn14 block 60.9
NC(=O)c1cccc(-c2cnc(N)c(C(=O)c3cccnc3)n2)c1	TROY signal inh 51, Peg3 prom inh 62, TWEAK Fn14 block 84, CF NFkB inh 52
CC(C)c1ccc(NC(=O)Nc2nc(C(N)c3ccccc3Cl)cs2)cc1 (centres undefined)	Peg3 prom inh 88
COc1ccc(CC(N)c2csc(NC(=O)Nc3ccc(F)cc3)n2)cc1 (centres undefined)	Peg3 prom inh 55
Cc1cc(C)n(CCCN2CCC(C(=O)Nc3cccc(-c4cccc(F)c4)c3)CC2)n1	Peg3 prom inh 69
Cc1ccccc1Oc1cc(NC(=O)CCCn2nc(C)c([N+](=O)[O-])c2C)cc([N+](=O)[O-])c1	TWEAK Fn14 block 63.3
O=c1c2ccccc2oc2cc(C#Cc3ccccn3)ccc12	TWEAK Fn14 block 64.6
O=S(=O)(c1ccc(Cl)c(NC(=S)N/N=C/c2ccc(O)cc2)c1)N1CCOCC1	TWEAK Fn14 block 58.4
COc1ccc(C(=O)N2CCC(C)(C(=O)NS(=O)(=O)C3CC3)C2)c(OC)c1 (centres undefined)	none
COc1ccc(-n2ccnc2SCC(=O)c2c(N)n(C3CC3)c(=O)[nH]c2=O)cc1	none
O=C(Nn1cnnc1)c1ccncc1	none
O=C(CCn1cnc(-c2ccccc2)c1-c1ccccc1)N/N=C/c1ccc(O)cc1	none
O=C(Nc1ccc(NC(=O)c2ccco2)cc1)c1ccc2c(c1)OCO2	TWEAK Fn14 block 68 (no result: TROY signal inh)
Cc1ccc(OCCCCCCN2CCNCC2)c(Br)c1	TWEAK Fn14 block 58
Cc1cccc(NC(=O)C(C)Oc2ccc(C)nc2[N+](=O)[O-])c1 (centres undefined)	none
C[C@@H]1CN([C@@H](C)CO)C(=O)c2cc(-c3cccnc3)cnc2O[C@H]1CN(C)C(=O)c1cccc(F)c1	none
Cc1cccc(NC(=O)CN2C(=O)NC3(CCCC3)C2=O)n1	none
O=C(COC(=O)CNS(=O)(=O)c1ccc(Br)cc1Cl)NC1CCCC1	none
O=C(Nc1cccc(NC(=O)c2cccnc2)c1)c1ccccc1	none
CCOc1ccc(S(=O)(=O)N2CCN(C(=O)c3cc([N+](=O)[O-])ccc3N3CCOCC3)CC2)cc1	none
CCC(C(=O)Nc1ccc2c(c1)OCCO2)n1c(=O)[nH]c2ccccc2c1=O (centres undefined)	TROY signal inh 60, TWEAK Fn14 block 76
CC(C)[n+]1ccn(C2=C([O-])c3ccccc3C(=O)/C2=N\S(=O)(=O)c2ccccc2)c1	none
C=CCNC(=O)Cn1c(=O)c2c(ncn2CCC(C)C)n(Cc2ccccc2)c1=O	none
CCOC(=O)[C@]12CCCC=C1N(Cc1ccco1)C(=O)[C@H](CC(=O)NCCc1ccccc1OC)C2	none (no result: KKLEB cytotox, Peg3 prom inh, CF NFkB inh)
C/C(=N\NC(=O)C1COc2ccccc2O1)c1ccccn1 (centres undefined)	Peg3 prom inh 51

High-throughput results (PubChem)
